This is part of a sample that, as a whole, favours compounds with a hit. Of some 83,000 tested, about 20% had one in any assay.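 Each cell line was grown in a 96-well plate and treated with one concentration of compound for 48 hours. Values below 10 were considered active.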 Values without a mark were called inactive. Active and inactive are the calls of the source.
System: SK-MEL-2 melanoma
Test: NCI-60 one-dose screen, 48 h (100 = growth as untreated, 0 = no growth, -100 = all killed)
Details: 10 µM unless noted

Question: For `CCN(CC)CC(=O)Nc1cccc(C(=O)OC(C)C)c1`, which growth is on record?
Answer: 81.9%

Question: How did the growth turn out when `CCCCOC(=O)c1ccc(NC(=O)C(C)N2CCOCC2)cc1` (centres undefined) was run?
Answer: 90.6%

Question: Which growth does the source give for `CN1C[C@@H](c2ccc(Cl)cc2)[C@]2(NC(=S)N(c3ccc(F)c(Cl)c3)C2=O)[C@@]12C(=O)NC1C=CC(Cl)=C[C@H]12` (some centres undefined) here?
Answer: 53.3%

Question: With `OC(CBr)c1ccnc2ccccc12` (centres undefined) as the compound, how does the growth read?
Answer: 93.3%

Question: Which growth does the source give for `CCCCNCC(=O)Nc1ccc(C(=O)OCC)cc1` here?
Answer: 93%

Question: For `Nc1nc(Nc2ccc(Cl)cc2)nn1S(=O)(=O)c1ccc(-c2ccc(F)cc2)cc1`, which growth is on record?
Answer: 107%

Question: Which growth does the source give for `CCCCCOC(=O)c1cccc(NC(=O)CN(CC)CC)c1` here?
Answer: 70.7%

Question: `N#Cc1c(N)n2c(nc1=Nc1ccc(Cl)cc1)sc1cc(Cl)ccc12` was tested. Which growth did it give?
Answer: 69.8%

Question: `CCN(CC)CCOC(=O)Nc1ccccc1Cl` was tested. Which growth did it give?
Answer: 88.3%

Question: `CCN(CC)c1ccc(Nc2ccc(CC(=O)c3ccccc3)cc2)cc1` was tested. Which growth did it give?
Answer: 81.7%

Question: For `O[C@H]1CO[C@H]2[C@@H]1OC[C@@H]2Oc1ccc(Nc2nc(Nc3ccc(F)c(Cl)c3)ncc2F)cc1Cl`, which growth is on record?
Answer: 113%

Question: `CS(=O)(=O)c1ccc(-c2nc3cc(Cl)ccc3n2CC(=O)N/N=C/c2ccc(Cl)cc2)cc1` was tested. Which growth did it give?
Answer: 44.3%

Question: Which growth does the source give for `COc1cc2c(cc1OC)-c1ccc3cc4c(cc3c1N(CCN(C)C)C2)OCO4` here?
Answer: 36%

Question: How did the growth turn out when `CC[C@]1(O)C[C@H]2CN(CCc3c([nH]c4ccccc34)[C@@](C(=O)OC)(c3cc4c(cc3OC)N(C=O)[C@H]3[C@@](O)(C(=O)OC)[C@H](OC(C)=O)[C@]5(CC)C=CCN6CC[C@]43[C@@H]65)C2)C1` was run?
Answer: 58%

Question: How did the growth turn out when `CCN(CC)CCCC(C)NCc1ccccc1` (centres undefined) was run?
Answer: 80.9%

Question: With `CCOC(=O)c1ccc(NC(=O)CCCN(CC)CC)cc1` as the compound, how does the growth read?
Answer: 73%

Question: With `CCC(C)NCc1ccccc1` (centres undefined) as the compound, how does the growth read?
Answer: 92.6%

Question: With `CCCNCC(=O)Nc1ccc(C(=O)OC(C)(C)CC)cc1` as the compound, how does the growth read?
Answer: 95.6%

Question: Which growth does the source give for `O=C(Nc1ccccc1Cl)OCCN1CCOCC1` here?
Answer: 96.7%

Question: How did the growth turn out when `O=C1N(c2ccccc2)C(=S)N[C@]12[C@H](c1ccccc1)C1CCCN1[C@]21C(=O)NC2C=CC(Cl)=C[C@H]21` (some centres undefined) was run?
Answer: 91%

Question: `CCOC(=O)c1c(C)nc2c(c1N)/C(=C/c1ccc(OC)cc1)C(=O)N2Cc1ccc(F)cc1` was tested. Which growth did it give?
Answer: -27.5% (active)

Question: How did the growth turn out when `COc1ccc(C2CC(c3cnccn3)=NN2)cc1OC` (centres undefined) was run?
Answer: 79%

Question: Which growth does the source give for `COc1cc2c(cc1OC)-c1ccc3cc4c(cc3c1N(CCCN(C)C)C2)OCO4` here?
Answer: 45.4%

Question: For `CCCCCOC(=O)c1ccc(NC(=O)CNCC(C)C)cc1`, which growth is on record?
Answer: 103%

Question: With `COc1cc(-c2cccc([N+](=O)[O-])c2)c(-c2nc(-c3ccccc3)c(-c3ccccc3)n2C2CC2)cc1OC` as the compound, how does the growth read?
Answer: 57.6%

Question: How did the growth turn out when `N=C(N)c1ccc(-c2ccc(-c3ccc(Cl)cc3Cl)o2)nc1` was run?
Answer: 103%

Question: With `COc1cc(C(=O)/C=C/c2c(-c3ccc(F)cc3)nc3ncccn23)cc(OC)c1OC` as the compound, how does the growth read?
Answer: 30.1%

Question: For `N#Cc1cnn2c(-c3ccc(Cl)cc3)nc(NC3CC3)nc12`, which growth is on record?
Answer: 99.8%

Question: For `COc1cc(-c2ccc(-c3ccc(C(=N)N)nc3)s2)cc(OC)c1OC`, which growth is on record?
Answer: 89.3%

Question: With `COc1cc2c(cc1OC)-c1ccc3cc4c(cc3c1N(CCCN1CCCCC1)C2)OCO4` as the compound, how does the growth read?
Answer: 68.8%

Question: Which growth does the source give for `COc1cccc(CCC2CCCN(c3cc(C)nc(N)n3)C2)c1` (centres undefined) here?
Answer: 29.1%

Question: Which growth does the source give for `N#Cc1c(N)n2c(nc1=Nc1ccc([N+](=O)[O-])cc1)sc1cc(Cl)ccc12` here?
Answer: 99.4%

Question: For `CCCc1cc(=O)oc2c3c(c4c(c12)OC(C)(C)C=C4)O[C@@H](C)[C@H](C)C3=O`, which growth is on record?
Answer: 97.1%

Question: `Cc1ccc(Nc2ccc(Nc3ccc(C)cc3S(=O)(=O)O)c3c2C(=O)c2ccccc2C3=O)c(S(=O)(=O)O)c1` was tested. Which growth did it give?
Answer: 101%

Question: Which growth does the source give for `O=C(NC1CCOCC1)c1ccc2c(c1)CN(c1ncc(Cc3cccc(-n4cccn4)c3)s1)CC2` here?
Answer: 54.9%

Question: With `O=S(=O)(Cc1ccccc1)c1nc2ccccc2s1` as the compound, how does the growth read?
Answer: 57.7%

Question: How did the growth turn out when `COc1cc2c(=O)n(CCCn3ccnc3)c3c4cc5c(cc4ccc3c2cc1OC)OCO5` was run?
Answer: 22%

Question: `CN(C)c1ccc(-c2cc(-c3ccc(Nc4nc(Nc5ccccc5)nc(Nc5ccc(Cl)cc5)n4)cc3)nc(N)n2)cc1` was tested. Which growth did it give?
Answer: 47.2%

Question: `CCOC(=O)c1c(C)[nH]c(C(=O)CCC(=O)OC)c1C` was tested. Which growth did it give?
Answer: 83.1%

From PubChem BioAssay (NCI)
